# According to the supplement of paper PMC8975748:
# Where a name gives a salt, the structure may show the parent alone. ± gives the standard deviation of the averaged measurements.
# How the values were obtained:
# [1] = test system: Saccharomyces cerevisiae BY4741 SeMeCo community; test: z-score of prototroph abundance vs DMSO median; higher = larger share of this subpopulation than in DMSO controls; conditions: 10 µM; 24 h; SM minimal medium; subpopulation (auxotrophy): Prototroph
# In short: (§1)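 Automated confocal microscopy of paraformaldehyde-fixed cells was used to follow a Saccharomyces cerevisiae BY4741 community carrying four plasmids, each restoring one auxotrophy and encoding a distinct fluorescent protein. The community was pre-grown overnight to OD600 1.0, diluted to 0.3, and added at 70 µl to 384-well plates acoustically predosed with library drugs (10 µM final) for 24 h of growth in minimal SM medium. Single-auxotroph fluorescent strains set thresholds and autofluorescence correction, and each subpopulation's abundance was scored as a z-score against the vehicle-well median.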
# [2] = test system: Saccharomyces cerevisiae BY4741 SeMeCo community; test: z-score of subpopulation abundance vs DMSO median, subpopulation auxotrophic for M; higher = larger share of this subpopulation than in DMSO controls; conditions: 10 µM; 24 h; SM minimal medium; subpopulation (auxotrophy): M
# In short: as §1
# [3] = test system: Saccharomyces cerevisiae BY4741 SeMeCo community; test: z-score of subpopulation abundance vs DMSO median, subpopulation auxotrophic for L; higher = larger share of this subpopulation than in DMSO controls; conditions: 10 µM; 24 h; SM minimal medium; subpopulation (auxotrophy): L
# In short: as §1
# [4] = test system: Saccharomyces cerevisiae BY4741 SeMeCo community; test: z-score of subpopulation abundance vs DMSO median, subpopulation auxotrophic for H; higher = larger share of this subpopulation than in DMSO controls; conditions: 10 µM; 24 h; SM minimal medium; subpopulation (auxotrophy): H
# In short: as §1
# [5] = test system: Saccharomyces cerevisiae BY4741 SeMeCo community; test: z-score of subpopulation abundance vs DMSO median, subpopulation auxotrophic for LU; higher = larger share of this subpopulation than in DMSO controls; conditions: 10 µM; 24 h; SM minimal medium; subpopulation (auxotrophy): LU
# In short: as §1
# [6] = test system: Saccharomyces cerevisiae BY4741 SeMeCo community; test: z-score of subpopulation abundance vs DMSO median, subpopulation auxotrophic for LM; higher = larger share of this subpopulation than in DMSO controls; conditions: 10 µM; 24 h; SM minimal medium; subpopulation (auxotrophy): LM
# In short: as §1
# [7] = test system: Saccharomyces cerevisiae BY4741 SeMeCo community; test: z-score of subpopulation abundance vs DMSO median, subpopulation auxotrophic for HM; higher = larger share of this subpopulation than in DMSO controls; conditions: 10 µM; 24 h; SM minimal medium; subpopulation (auxotrophy): HM
# In short: as §1
# [8] = test system: Saccharomyces cerevisiae BY4741 SeMeCo community; test: z-score of subpopulation abundance vs DMSO median, subpopulation auxotrophic for HU; higher = larger share of this subpopulation than in DMSO controls; conditions: 10 µM; 24 h; SM minimal medium; subpopulation (auxotrophy): HU
# In short: as §1
# [9] = test system: Saccharomyces cerevisiae BY4741 SeMeCo community; test: z-score of subpopulation abundance vs DMSO median, subpopulation auxotrophic for UM; higher = larger share of this subpopulation than in DMSO controls; conditions: 10 µM; 24 h; SM minimal medium; subpopulation (auxotrophy): UM
# In short: as §1
# [10] = test system: Saccharomyces cerevisiae BY4741 SeMeCo community; test: z-score of subpopulation abundance vs DMSO median, subpopulation auxotrophic for HL; higher = larger share of this subpopulation than in DMSO controls; conditions: 10 µM; 24 h; SM minimal medium; subpopulation (auxotrophy): HL
# In short: as §1
# [11] = test system: Saccharomyces cerevisiae BY4741 SeMeCo community; test: z-score of subpopulation abundance vs DMSO median, subpopulation auxotrophic for HLU; higher = larger share of this subpopulation than in DMSO controls; conditions: 10 µM; 24 h; SM minimal medium; subpopulation (auxotrophy): HLU
# In short: as §1
# [12] = test system: Saccharomyces cerevisiae BY4741 SeMeCo community; test: z-score of subpopulation abundance vs DMSO median, subpopulation auxotrophic for HLM; higher = larger share of this subpopulation than in DMSO controls; conditions: 10 µM; 24 h; SM minimal medium; subpopulation (auxotrophy): HLM
# In short: as §1
# [13] = test system: Saccharomyces cerevisiae BY4741 SeMeCo community; test: z-score of subpopulation abundance vs DMSO median, subpopulation auxotrophic for HUM; higher = larger share of this subpopulation than in DMSO controls; conditions: 10 µM; 24 h; SM minimal medium; subpopulation (auxotrophy): HUM
# In short: as §1
# [14] = test system: Saccharomyces cerevisiae BY4741 SeMeCo community; test: z-score of subpopulation abundance vs DMSO median, subpopulation auxotrophic for LUM; higher = larger share of this subpopulation than in DMSO controls; conditions: 10 µM; 24 h; SM minimal medium; subpopulation (auxotrophy): LUM
# In short: as §1
# [15] = test system: Saccharomyces cerevisiae BY4741 SeMeCo community; test: z-score of subpopulation abundance vs DMSO median, subpopulation auxotrophic for HLUM; higher = larger share of this subpopulation than in DMSO controls; conditions: 10 µM; 24 h; SM minimal medium; subpopulation (auxotrophy): HLUM
# In short: as §1
# [16] = test system: Saccharomyces cerevisiae BY4741 SeMeCo community; test: z-score of subpopulation abundance vs DMSO median, subpopulation auxotrophic for U; higher = larger share of this subpopulation than in DMSO controls; conditions: 10 µM; 24 h; SM minimal medium; subpopulation (auxotrophy): U
# In short: as §1
# [17] = test system: Saccharomyces cerevisiae BY4741 SeMeCo community; test: mean cell size (pixel area) (pixels); higher = larger cells; conditions: 10 µM; 24 h; SM minimal medium
# In short: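 In this assay, mean cell pixel area per well was obtained from automated confocal images of paraformaldehyde-fixed yeast analysed in Harmony. The cells were a Saccharomyces cerevisiae BY4741 community with four plasmids, each complementing one auxotrophy and carrying a fluorescent marker, grown for 24 h in SM medium with drug at a final 10 µM in 384-well plates. Values are averaged across 3 replicates. Same SeMeCo high-content imaging drug screen: Selleck FDA-approved drugs at 10 µM, 24 h in SM medium, 384-well plates, 3 replicates.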
SMILES,z-score of prototroph abundance [1],z-score of subpopulation abundance [2],z-score of subpopulation abundance [3],z-score of subpopulation abundance [4],z-score of subpopulation abundance [5],z-score of subpopulation abundance [6],z-score of subpopulation abundance [7],z-score of subpopulation abundance [8],z-score of subpopulation abundance [9],z-score of subpopulation abundance [10],z-score of subpopulation abundance [11],z-score of subpopulation abundance [12],z-score of subpopulation abundance [13],z-score of subpopulation abundance [14],z-score of subpopulation abundance [15],z-score of subpopulation abundance [16],mean cell size [17]
CN1CCN2c3ncccc3Cc3ccccc3C2C1 (centres undefined) [Mirtazapine],0.24,0.18,-0.64,-0.51,-0.59,-0.11,-0.07,0.29,0.24,-0.38,-0.45,-0.85,1.07,-0.74,-0.87,–,–
O=C1c2cccc3c2[C@H](CCC3)CN1[C@@H]1CN2CCC1CC2 [Palonosetron HCl],0.21,-0.37,-0.13,-0.32,-0.38,-0.39,-0.69,0.33,0.37,-0.31,-0.05,-0.58,-0.03,-0.02,-0.14,–,–
OCCN1CCN(CC/C=C2/c3ccccc3Sc3ccc(C(F)(F)F)cc32)CC1 [Flupenthixol dihydrochloride],–,-0.29,1.34,0.73,0.47,0.75,0.47,0.56,–,0.88,0.47,0.33,-0.33,0.65,-0.47,-0.72,–
OCCOCCN1CCN(C2=Nc3ccccc3Sc3ccccc32)CC1 [Quetiapine Fumarate],–,0.24,0.37,-0.24,-0.19,–,0.13,-0.61,–,-0.06,0.76,0.55,0.19,0.86,0.41,–,–
O=c1[nH]c(=O)n([C@H]2C[C@H](O)[C@@H](CO)O2)cc1I [Idoxuridine],0.18,-0.27,0.48,-0.48,-0.03,0.06,-0.13,-0.23,-0.05,-0.43,-0.57,-0.75,–,-0.31,-0.73,0.23,12.4 ± 0.2
NC[C@@H]1O[C@H](O[C@H]2[C@@H](O)[C@H](O[C@@H]3[C@@H](O)[C@H](N)C[C@H](N)[C@H]3O[C@H]3O[C@H](CO)[C@@H](O)[C@H](O)[C@H]3N)O[C@@H]2CO)[C@H](N)[C@@H](O)[C@@H]1O [Paromomycin Sulfate],-0.33,1.04,0.88,0.2,-0.04,1.42,1.15,–,–,0.39,-0.44,0.02,–,–,0.85,-0.06,12.31 ± 0.12
O=C(Nc1ccc(Oc2ccc(Cl)cc2)c(Cl)c1)c1cc(I)cc(I)c1O [Rafoxanide],0.24,-0.29,1.02,1.91,-0.7,0.2,0.8,-0.5,-0.89,1.29,-0.3,0.01,–,–,0.01,-1.44,12.2 ± 0.19
Cc1nc2n(c(=O)c1CCN1CCC(c3noc4cc(F)ccc34)CC1)CCCC2 [Risperidone],-0.99,-0.08,-0.44,–,0.52,–,–,0.99,0.87,0.49,0.19,0.11,–,0.14,-0.21,0.56,12.3 ± 0.18
CSCC1CN(/N=C/c2ccc([N+](=O)[O-])o2)C(=O)O1 (centres undefined) [Nifuratel],1.73,3.2,3.68,5.51,-5.94,3.06,1.92,-5.85,–,4.21,-1.21,2.19,–,-2.95,1.35,-7.52,13.05 ± 0.13
CCOC(=O)C1=C(C)NC(C)=C(C(=O)OC)C1c1cccc(Cl)c1Cl (centres undefined) [Felodipine],2.53,3.86,1.68,3.29,-6.85,4.88,–,-6.8,-7.8,4.71,-3.41,8.73,–,-4.09,-1.13,-6.72,12.57 ± 0.072
Cc1ncc([N+](=O)[O-])n1C [Dimetridazole],–,-0.26,-1.34,0.05,-0.31,-0.99,-0.42,0.17,-0.37,–,-0.59,0.46,–,-1.1,0.31,-0.07,12.5 ± 0.19
Cc1ccc(Sc2ccccc2N2CCNCC2)c(C)c1 [Vortioxetine],0.02,0.08,-0.09,-0.14,-0.19,-0.16,-0.01,0.9,0.26,–,0.51,0.2,–,-0.16,-0.06,-0.12,12.18 ± 0.097
Cc1cc(O)cc(C)c1Cl [Chloroxylenol],-1.56,0.89,0.85,0.68,0.64,–,–,1.05,1.27,0.81,0.24,0.76,–,–,0.12,0.84,12.7 ± 0.17
COc1ccc(C(=O)NCc2ccc(OCCN(C)C)cc2)cc1OC [Itopride hydrochloride],–,0.65,0,-0.37,0.56,0.86,0.17,0.11,0.38,-0.33,0.07,0.04,–,0.15,-0.16,-0.45,12.4 ± 0.13
CCOc1ccc2nc3cc(N)ccc3c(N)c2c1 [Ethacridine lactate monohydrate],3.33,5.99,1.84,4.4,-7.71,–,5.32,-8.09,-9.56,–,-4.38,5.56,–,-5.24,-2.52,-8.13,12.86 ± 0.11
